# PubChem BioAssay AID2690 (NMMLSC, 2010)
# The whole screen tested about 330,000 compounds, of which about 590 (0.18%) were called active.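 Rule for the calls: active = superoxide response under a set limit, about three screen SD below normal (cut at about 65% in these data); inactive = the rest.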 The list comes from a sample in which actives are over-represented; it also holds similar structures and randomly drawn compounds.
# Assay: reduction of superoxide in aged yeast, primary screen, HTS (AID 2690);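 note: yeast aged for seven days with compound at 30 °C before DHE staining; 100% = average MFI of all compound-treated wells on the plate with controls excluded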
# Settings: S. cerevisiae aged cells, superoxide DHE fluorescence; at 10 µM; hits give low values
row,SMILES,superoxide response (% of plate mean)
1,Cc1cc2c(C)nc(N/N=C/c3ccccc3)nc2o1,97.9% (inactive)
2,COC(=O)CNc1nc(Cl)nc(N2CCC(C)CC2)n1,51% (active)
3,O=C(CCc1ccccc1)Nc1ccc(NC(=O)C2CCCCC2)nc1,91.3% (inactive)
4,CC(=O)c1ccc(N2CCN(C(=O)c3ccc4nc[nH]c4c3)CC2)cc1,112% (inactive)
5,CSc1sc(C(=O)NNC(=O)c2ccc(Cl)cc2)c2c1C=CCC2,61.9% (active)
6,Cc1c(NC(=O)CN(C)CC(=O)Nc2ccc(F)c(F)c2F)c(=O)n(-c2ccccc2)n1C,91.2% (inactive)
7,O=C1/C(=C/c2ccc(F)cc2)SC(=S)N1NS(=O)(=O)c1ccccc1,107% (inactive)
8,N#Cc1cccc(NC(=O)CN2CCCCCC2)c1,94.7% (inactive)
9,NC(=S)Nc1c(Cl)cccc1Cl,46.6% (active)
10,Cc1ccc(NC(=O)CSCC(=O)N2CCOCC2)cc1,98.5% (inactive)
11,CN1CCN(c2cc3c(cc2F)c(=O)c(C(=O)O)cn3CCF)CC1,60.4% (active)
12,Cn1c(Nc2ccccc2)cc(=O)n(C)c1=O,33.4% (active)
13,CC1(C)CC(=O)C=C(c2cccc3c2Oc2ccccc2S3)C1,109% (inactive)
14,COc1ccc(/C(C)=N/Nc2cc(C(F)(F)F)ccc2Cl)c(OC)c1,87.7% (inactive)
15,CCc1ccccc1NC(=O)CN(C)C(=O)c1cc(C2CC2)nn1-c1ccccc1,117% (inactive)
16,COc1ccc(-c2c(-c3cc(OC)cc(OC)c3)n(C)c3ccc(-c4ccn[nH]4)cc23)cc1,87% (inactive)
17,Cc1ccc(S(=O)(=O)N(CC(=O)NCc2ccco2)c2ccccc2C)cc1,111% (inactive)
18,COc1ccc(C(=O)Nc2ccc(C3(C#N)CCCC3)cc2)cc1OC,87.6% (inactive)
19,Cc1ccc(-c2nn(C(C)(C)C)c3ncnc(N)c23)cc1,55.4% (active)
20,CCOC(=O)NNC(=O)c1ccc(Cl)cc1,96.8% (inactive)
21,CCOc1ccc(N2CC(C(=O)N/N=C/c3sccc3C)CC2=O)cc1 (stereo unspecified),100% (inactive)
22,O=C(NCc1ccc(F)cc1)C1CCC(CNc2c(N3CCOCC3)c(=O)c2=O)CC1 (stereo unspecified),96.9% (inactive)
23,COc1cc(-c2nnn(CC(=O)NCc3ccccc3)n2)cc(OC)c1OC,65.3% (active)
24,CCc1ccccc1N(CC(=O)NCC1CCCO1)C(=O)CCC(=O)Nc1nccs1 (stereo unspecified),88% (inactive)
25,COc1ccc(NS(=O)(=O)c2ccc(O)c(C(=O)OCC(=O)NC3CCCCC3)c2)cc1,93.5% (inactive)
26,O=C(Nc1ccccc1N1CCCC1)c1ccc(F)c(S(=O)(=O)N2CCOCC2)c1,85.3% (inactive)

row,SMILES,superoxide response (% of plate mean)
1,COC(=O)c1ccc(OCC(=O)NC(C)(C)C)cc1,102% (inactive)
2,COc1ccc(C(C)C)cc1S(=O)(=O)Nc1ncn[nH]1,87.8% (inactive)
3,COc1cc(-c2c(-c3ccc4c(c3)OCO4)noc2C)ccc1F,94.1% (inactive)
4,CSCCC(NS(=O)(=O)c1ccccc1F)C(=O)N1CC=C(c2ccccc2)CC1 (stereo unspecified),105% (inactive)
5,OCCC1CN(Cc2cnc(-c3ccccc3)s2)CCN1CCc1ccccc1 (stereo unspecified),88.7% (inactive)
6,O=C(NC1CCCC1)C1CC(=O)N(c2ccc(F)cc2)C1 (stereo unspecified),96.9% (inactive)
7,O=C(Nc1ccc(Br)cn1)c1ccc([N+](=O)[O-])o1,118% (inactive)
8,Cc1ccccc1NC(=O)NCC1CCN(Cc2cccc(Cl)c2)CC1,36.3% (active)
9,COc1ccc(Nc2nc(NCc3ccco3)nc(N/N=C/c3ccccc3Cl)n2)cc1,99.5% (inactive)
10,Cc1c(NC(=O)c2coc(=O)c(Br)c2)c(=O)n(-c2ccccc2)n1C,96.5% (inactive)
11,CNC(=O)c1cccc2nc3ccccc3nc12,47% (active)
12,Cc1cc(C)cc(NC(=O)COC(=O)c2cc(C)oc2C)c1,95.1% (inactive)
13,Cc1c(NC(=O)c2cc(-c3ccc(Br)cc3)on2)c(=O)n(-c2ccccc2)n1C,98.6% (inactive)
14,O=C(Nc1ccc(Cl)c(Cl)c1)c1ccccc1NC(=O)C1CC=CCC1C(=O)O (stereo unspecified),128% (inactive)
15,Clc1nc(NC2CCCC2)nc(N2CCOCC2)n1,104% (inactive)
16,COc1ccccc1C(=O)Nc1ccnn1C1CCN(Cc2cnn(C)c2)CC1,92% (inactive)
17,COc1ccc(CNC(=O)C2CC(c3ccc(C(F)(F)F)cc3)=NO2)cc1 (stereo unspecified),103% (inactive)
18,C=CCn1c(SCc2ccccc2)nc2c1c(=O)[nH]c(=O)n2C,102% (inactive)
19,CC(C(=O)N=Nc1c(O)n(C)c2ccc(Br)cc12)n1cnc2ccccc2c1=O (stereo unspecified),89.3% (inactive)
20,Cc1cc(F)ccc1S(=O)(=O)Nc1ncnc2scc(-c3ccc(F)cc3)c12,103% (inactive)
21,O=[N+]([O-])c1ccc2nc(-c3ccccn3)[nH]c2c1,98.5% (inactive)
22,COc1ccc2c(c1)OC(O)(C(F)(F)C(F)F)CC2=O (stereo unspecified),82.7% (inactive)
23,CCc1ccccc1NC(=O)NCCN1CCCCC1,92.8% (inactive)
24,CC(=O)C[C@H](O)CC(=O)[C@@H]1OC(=O)[C@@H](C)C/C=C\Cc2ccccc21,89.8% (inactive)
25,Clc1ccc2nc(CSc3ccccc3)cn2c1,99.1% (inactive)
